HCV inhibitor: HCV inhibition. Huh7.5.1 HCVcc-Cre infection, luciferase reporter, 44 h. hit rate 3.4% among 340,000. AID 651820. Potency, µM (series often up to 41.8 µM), for the others: at the highest dose activity change, negative = inhibition, usual class: inhibitors; also: potency is read from the fitted curve at half-maximal effect
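Reporter virus HCVcc-Cre (~0.5 moi) infects cells exposed to compound; seeding density 1,000 cells/well with 4 h settling beforehand. Luminescence, 15 sec read, taken 44 h post-infection following a 15 min RT substrate incubation.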
FBPA Giardia inh: blocks Giardia fructose-bisphosphate aldolase activity; AID 2451; purified Giardia FBPA; A8B2U2; hit rate 0.71% among 290,000; Potency, µM (titrated, usually from 59.6 µM), for inactives: at the highest dose activity, negative = inhibition, actives largely listed as inhibitors; also: potency is read from the fitted curve at half-maximal effect; nearly all actives have a fitted effect of over 55% in size
Target sequence (A8B2U2 whole entry, looked up): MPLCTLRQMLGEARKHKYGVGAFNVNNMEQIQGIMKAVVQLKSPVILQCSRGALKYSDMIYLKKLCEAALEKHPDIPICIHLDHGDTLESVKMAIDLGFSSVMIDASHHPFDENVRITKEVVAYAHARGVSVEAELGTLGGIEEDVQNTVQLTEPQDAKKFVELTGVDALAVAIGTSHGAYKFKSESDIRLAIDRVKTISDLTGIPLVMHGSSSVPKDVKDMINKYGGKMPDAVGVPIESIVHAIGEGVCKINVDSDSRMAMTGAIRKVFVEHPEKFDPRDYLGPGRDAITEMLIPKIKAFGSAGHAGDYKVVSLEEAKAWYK
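Giardia FBPA (40 nM reagent) was preincubated 10 min at RT with compound (up to 57.5 uM final), then substrate plus GAPDH/TPI/NAD/arsenate coupling system with diaphorase/resazurin was added; resorufin fluorescence (525/598 nm) was read after 20 min.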
FMDV antiviral: blocks foot and mouth disease virus; AID 1159524; hit rate 1.2% among 410,000; FMDV antiviral cell-based qHTS; Potency, µM (titrated, usually from 57.9 µM), inactives show at the top dose activity change, negative = inhibition, most hits filed as inhibitors; calls by dose curve; tested in HEK293T cells; also: read-out not given here; potency is read from the fitted curve at half-maximal effect; nearly all actives have a fitted effect of over 45% in size
Lassa entry inh: inhibitors of Lassa virus binding or cell entry | Lassa virus pseudotype entry inhibition, cell reporter | Potency, µM (top dose mostly 37.9 µM), for inactives: at the highest dose activity change, negative = inhibition, actives largely listed as inhibitors | hit rate 1.2% among 300,000; calls by dose curve; tested in HEK293 cells; also: potency is read from the fitted curve at half-maximal effect; nearly all actives have a fitted effect of over 50% in size
HCMV inh: blocks human cytomegalovirus replication. HFF cells, HCMV-luciferase reporter, 72 h; active compounds read low. activity change, negative = inhibition, % at 57.5 µM. hit rate 4.5% among 410,000; in the data active = activity change below about -60%; inconclusive = no clear call, values can overlap the other calls; inactive = above about -39%
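Compounds were evaluated in HFFs infected with an HCMV luciferase reporter virus (MOI 1 PFU/cell). Luciferase in lysates collected 72 h post infection served as the replication measure.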
Marburg entry inh: inhibitors of Marburg virus binding or cell entry | Marburg virus pseudotyped entry inhibition, cell reporter | Potency, µM (top dose mostly 37.8 µM), inactives show at the highest dose activity change, negative = inhibition, hits mostly inhibitors | hit rate 1.8% among 300,000; calls by dose curve; tested in HEK293 cells; also: potency is read from the fitted curve at half-maximal effect
* hit, by the source's call; ? = inconclusive; . = not tested or not shown; [ ] = dose if it differs, or a comment. Rows were chosen to be rich in hits. Some 8.3% of all compounds tested hit in one or more screens of this group. Unless noted, calls follow the shape of the dose curve; as a rule, active = well fitted curve in the direction sought with a large enough effect; inconclusive = small, poorly fitted or top-dose-only effect, or another doubt; inactive = no such curve, though single readings can be large; an effect the other way counts as inactive or inconclusive. % is scaled to controls: 0 for no effect and ±100 for the full control effect.

SMILES	HCV inhibitor	FBPA Giardia inh	FMDV antiviral	Lassa entry inh	HCMV inh	Marburg entry inh
COc1ccccc1C(c1c(N)n(C)c(=O)n(C)c1=O)C(C)[N+](=O)[O-] (centres undefined)	2.2%	2.1%	8.5%	-22.4%[46.1 µM]	-14.0	-18.2%[46.1 µM]
COc1ccc(-c2cc(C(F)(F)F)nc(N3CCN(C)CC3)n2)cc1OC	?	1.8%	?	-27.1%	13.8	11.6µM*
Cc1cccc(C)c1Nc1c(-c2ccccc2Cl)nc2cnccn12	.	.	-6.5%	-16.4%[46.1 µM]	?	?
Nc1ccccc1SCc1c(Cl)cccc1Cl	12.6%	-4.4%	-19.1%	28.2%	52.1	10.5%[46.1 µM]
Nc1ccc(N2CCN(c3ncc(C(F)(F)F)cc3Cl)CC2)c(C(F)(F)F)c1	.	.	?	-1.2%[46.1 µM]	-104.2*	6.0%[46.1 µM]
C/C(=N\Nc1ccc(Cl)c(C(=O)O)c1)c1ccccn1	8.5%	?	1.2%	.	-24.5	.
COC(=O)c1c(NC(=O)c2ccc([N+](=O)[O-])o2)sc2c1CCN(C(C)C)C2	2.82µM*	-14.5%	?	?	?	?
CC1CCN(Cc2c(C(=O)N/N=C/c3ccccc3O)nnn2-c2nonc2N)CC1	3.55µM*	-16.1%	9.6%	?	-95.3*	3.16µM*
CCCN1C/C(=C/c2ccc3c(c2)OCO3)C(=O)/C(=C/c2ccc3c(c2)OCO3)C1	?	-27.9%	17.8µM*	?	2.6	?
Cc1sc2ncnc(Sc3nnnn3-c3ccc(Cl)cc3)c2c1C	14.9%	7.4%	?	20.6µM*	52.8	?
CCOc1ccc(NC(=O)c2ccc3c(c2)OCCO3)cc1S(=O)(=O)N(CC)CC	2.82µM*	.	-5.4%	.	-19.6	.
CN(C(=O)c1ccco1)c1nc2c(s1)CCCC2	-11.3%	-1.2%	-38.4%	6.31µM*	72.2	?
O=C(c1ccccc1)N1CCOC12CCN(c1ncc(C(F)(F)F)cc1Cl)CC2	8.1%	0.4%	15.8µM*	?	-61.1*	-27.2%
COc1ccc(-c2cn(-c3ccc(Cl)cc3)c3[n+]2CCCCC3)cc1	-2.6%	-0.1%	-16.4%	?	-66.0*	-17.8%
CCCCCCN(C(=O)CCl)c1ccccc1	5.01µM*	5.3%	20µM*	.	-99.5*	.
COc1cccc(NC(=O)CN(C)C(=O)/C=C/c2ccc(S(=O)(=O)N3CCCCCC3)cc2)c1	.	.	-14.7%	.	-38.2	.
O=C1COc2ccc(S(=O)(=O)CCC(=O)N3CCN(c4ccccc4)CC3)cc2N1	5.7%	5.9%	-12.9%	.	-2.2	.
O=c1c(-c2ccc(F)cc2)nc2cnc(Nc3ccccc3)nc2n1Cc1cccs1	.	-0.1%	-2.2%	.	.	.
CCOc1ccc(NC(=O)Cn2ccn3nc(-c4ccc(OC)c(OC)c4)cc3c2=O)cc1	.	.	45.9%	?	20.5	.
COC1=C(OC)C(=O)C(CCCCCCCCCCO)=C(C)C1=O	.	4.46µM*	.	.	-18.3	.
COc1ccc(C(=O)Nc2cccnc2)cc1OC	18.8%	-5.5%	3.6%	22.6%	-3.3	19.2%
O=C(CCCc1nc2ccccc2s1)Nc1nccs1	-7.0%	-9.4%	10.8%	-2.2%	154.2	?
O=C(CCCN1C(=O)/C(=C/c2cccc(Br)c2)SC1=S)Nc1ccccn1	11.2µM*	11.4%	-0.4%	-10.0%	-101.5*	?
CCc1nc2c(OCc3ccc(F)cc3)cccn2c1N(C)C(=O)COc1ccccc1	.	.	31.6µM*	.	-10.7	.
CCCCNC(=S)N/N=C/c1cccc(OCC)c1O	?	11.6%	-15.2%	7.1%	-32.1	-0.8%[46.1 µM]
SMILES	HCV inhibitor	FBPA Giardia inh	FMDV antiviral	Lassa entry inh	HCMV inh	Marburg entry inh
Cc1ccc2cc(CN(CC3CCCO3)C(=S)Nc3ccccc3)c(=O)[nH]c2c1C (centres undefined)	?	1.8%	-23.4%	?	-61.8*	?
COc1ccc(Cl)cc1C(Nc1cccnc1)c1ccc2cccnc2c1O (centres undefined)	8.91µM*	?	-19.7%	?	-6.6	11.2µM*
COc1cc(NC(=O)CSc2nc(-c3ccc(C(C)C)cc3)no2)cc(OC)c1	.	.	-0.2%	?	?	.
C=C(N(C)C)[C@]1(C)C[C@H]1[C@H](NC(=O)CNC(=O)OCc1ccccc1)c1ccccc1	.	8.8%	.	.	.	.
CCC(CC)C(=O)c1c[nH]c(C(=O)NCC2CCCO2)c1 (centres undefined)	14.7%	1.7%	-15.0%	7.08µM*	2.1	0.8%
CCOC(=O)CCN1C(=O)[C@H]2[C@H]3[C@H](O)[C@H](O)C/C(=N/NC(=O)OCc4ccccc4)[C@H]3CC[C@@H]2C1=O	.	-0.4%[12.9 µM]	.	.	.	?

Source: PubChem BioAssay (National Center for Advancing Translational Sciences (NCATS))
